Hits are enriched below; roughly 19% of the tested compounds scored in any of these assays.
IL1B secr inh: inhibitors of inflammasome signaling (IL-1 beta secretion). activity change, % at 57.5 µM. 360,000 tested, 4.7% active. THP-1 LPS/ATP IL-1B secretion, AlphaLISA, 16 h; stronger effect = lower value; in the data active = activity change below about -50%; inconclusive = mostly about -30% to -49%
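Secreted IL-1B measured by AlphaLISA bead assay after 16 h compound exposure of THP-1 cells; compounds (final up to 57.5 uM) added 1 h before LPS (250 ng/mL) and ATP (1.25 mM) stimulation; lower signal means less secretion.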
HT1080-NT tox: kills 2HG-producing HT-1080-NT fibrosarcoma cells; Potency, µM (titrated, usually from 46.1 µM), inactives show at the highest dose activity, negative = less viability, actives largely listed as cytotoxic; 360,000 tested, 1.6% active; HT-1080-NT fibrosarcoma viability, CellTiter-Glo ATP luminescence, 48 h;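 note: NT is the 2HG producing partner of a matched IDH1 knockdown line; potency is the fitted concentration of half-maximal effect; 0% = DMSO-treated cells and -100% = media-only wells without cells; nearly all actives have a fitted effect of over 55% in size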
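HT-1080-NT fibrosarcoma cells (2HG-overproducing), 750 cells/well in RPMI with 5% FBS, dosed after 2 h and incubated 48 h at 37C. CellTiter-Glo luminescence normalized to DMSO and no-cell wells; concentration-response curves fitted and classed.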
TDP1 cell noCPT: qHTS for Inhibitors of human tyrosyl-DNA phosphodiesterase 1 (TDP1): qHTS in cells in absence of CPT. AID 686978, 2013. Potency, µM (series often up to 46.2 µM), for the others: top-dose activity change, negative = growth inhibition, usual class: inhibitors. 420,000 tested, 15% active. DT40 Tdp1-/- hTDP1 cells, no CPT, ATP luminescence, 48 h; note: potency is the fitted concentration of half-maximal effect; nearly all actives have a fitted effect of over 55% in size
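No-CPT arm: Tdp1-/-;hTDP1 DT40 cells (400/well) plus compounds, incubated ≥48 hr at 37 °C. Readout CellTiter-Glo luminescence.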
DT40 TDP1 CPT: growth inhibition of DT40 Tdp1-/-;hTDP1 cells with camptothecin (screen for TDP1 inhibitors) | 420,000 tested, 12% active | Potency, µM (series often up to 46.2 µM), for inactives: at the highest dose activity change, negative = growth inhibition, hits mostly inhibitors | chicken DT40 Tdp1-/-;hTDP1 cells + 20 nM CPT, ATP luminescence, 48 h; note: potency is the fitted concentration of half-maximal effect; nearly all actives have a fitted effect of over 55% in size
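Cell growth measured by CellTiter-Glo luminescence after a minimum 48 h, 37 C compound exposure with 20 nM CPT in Tdp1-knockout DT40 cells stably expressing hTDP1, seeded 400/well; qHTS titration format.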
HT1080 IDH1KD tx: kills HT-1080 cells with IDH1 knockdown. HT-1080 IDH1 knockdown viability, ATP luminescence, 48 h. Potency, µM (titrated, usually from 46.1 µM), inactives show top-dose activity, negative = toxicity, actives largely listed as cytotoxic. 360,000 tested, 2% active;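 note: potency is the fitted concentration of half-maximal effect; 0% = DMSO wells and -100% = cell-free medium wells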
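IDH1KD HT-1080 cells, 750/well, RPMI + 5% FBS; compound pinned after 2 h settling; 48 h, 37 °C; CellTiter-Glo luminescence; % activity normalised to DMSO and no-cell wells; curves fitted, classed by r2 and efficacy.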
Starred values were filed as active, the others as inactive; u = inconclusive; x = no result shown; [ ] = another dose, or the depositor's remark. Unless noted, calls come from the whole dose curve; as a rule, active = well fitted curve in the direction sought with a large enough effect; inconclusive = small, poorly fitted or top-dose-only effect, or another doubt; inactive = no such curve, though single readings can be large; an effect the other way counts as inactive or inconclusive. Unless noted, % is set by controls: 0 for no effect and ±100 for the full control effect.

SMILES	IL1B secr inh	HT1080-NT tox	TDP1 cell noCPT	DT40 TDP1 CPT	HT1080 IDH1KD tx
CC(Nc1cc(N2CCN(S(=O)(=O)N(C)C)CC2)ccc1[N+](=O)[O-])c1ccccc1 (configuration not stated)	16	-3%	4%	-5%	2%
C[N+]1(CC2COC3(CCCCC3)O2)CCCC1 (configuration not stated)	10	3%	1%	-2%	0%
COc1ccc(-c2noc(C3CCCN(S(=O)(=O)c4ccc(C)c(Cl)c4)C3)n2)cc1OC (configuration not stated)	2	9%	21µM*	u	25%
COc1ccc(CCNC(=O)c2cc3n(n2)CCCN(Cc2ccc(C)cc2)C3=O)cc1OC	x	x	21µM*	u	x
Cc1cccc(N2CCN(C(=O)c3cc4n(n3)C(C(F)(F)F)CC(c3ccco3)N4)CC2)c1C (configuration not stated)	-55*	u	15µM*	21µM*	u
CC(C)CN(CC(C)C)c1ccc(/C=C/c2ccnc3ccccc23)cc1	x	x	18µM*	13µM*	x
Cc1ccc(NC(=O)c2c(C)oc3ccc(O)c(CN(C)Cc4ccccc4)c23)c(C)c1	x	x	15µM*	16µM*	x
Cc1ccc(NC(=O)NCc2cccnc2)cc1	-53*	9%	0%	2%	22%
c1ccc(Sc2cccc3ccccc23)c(CNC2=NCCN2)c1	u	-28%	12µM*	13µM*	u
CCOC(=O)c1c(CCl)nc2ccccc2c1-c1ccccc1	-19	-8%	23µM*	13µM*	-15%
C=C(C)COc1ccc(-c2nc(N)ncc2Oc2ccc(OC)cc2)c(O)c1	0	u	29µM*	u	u
O=C(COc1ccc(Br)cc1Cl)NCCCN1CCOCC1	0	-5%	4%	-30%	-2%
COc1ccccc1Nc1ccc2c(O)cc(S(=O)(=O)O)cc2c1	20	-6%	3%	15%	-2%
CCOc1cc(C(=O)Nc2ccc(S(=O)(=O)Nc3cc(OC)nc(OC)n3)cc2)cc(OCC)c1OCC	x	x	-25%	-14%	x
Cc1ccc(C)c(N2CCN(C(=O)C3CCCN(S(=O)(=O)c4cnc[nH]4)C3)CC2)c1 (configuration not stated)	-13	0%	u	u	-3%
Clc1cccc(C2=NC(c3cccs3)=Nc3ccc(Br)cc3N2)c1	x	x	15µM*	16µM*	x
CC(CC(=O)N1CCN(c2ccccc2)CC1)S(=O)(=O)c1ccc2c(c1)NC(=O)CO2 (configuration not stated)	22	-17%	u	21µM*	-7%
CCOC(=O)CC1(NC(=O)C2CCC(=O)N(Cc3ccccc3OC)C2)CCCCC1 (configuration not stated)	-1	-1%	-1%	-1%	7%
O=C(CCC(=O)N1CCSc2ccccc21)NCc1cccc(Br)c1	-9	0%	-21%	-29%	-1%
COc1ccc(-c2noc(-c3ccc(NC4CCCC4)c([N+](=O)[O-])c3)n2)cc1	x	x	-14%	-1%	x
CCOC(=O)N1CCC(NC(=O)c2cnn(-c3ccc(C)cc3)c2C2CCN(C(=O)OC(C)(C)C)CC2)CC1	x	x	u	21µM*	x
Cc1cc(C)nc(N2CCC(C(=O)NCCc3ccc(Cl)cc3)CC2)n1	0	15%	u	13µM*	3%
CCNc1ncc2nc(C)c(=O)n(Cc3ccc(F)cc3)c2n1	x	x	-5%	1%	x
Cn1cccc1-c1nc2ccc(NC(=O)c3cccs3)cc2[nH]1	u	-9%	16µM*	u	-12%
CC1CCN(S(=O)(=O)c2ccc3c(c2)N(CC(=O)Nc2ccc(F)c(Cl)c2)C(=O)CO3)CC1	x	x	15µM*	23µM*	x

Screening results (PubChem)
